Reference: PubChem BioAssay (NCATS)
Inconclusive results are not listed. Calls of active or inactive are those of the source. Unless noted, the call rests on the fitted dose curve; in most records, active means well fitted curve in the direction sought with a large enough effect; inconclusive means small, poorly fitted or top-dose-only effect, or another doubt; inactive means no such curve, though single readings can be large; an effect the other way counts as inactive or inconclusive.

What was measured:
[1] = biological target: Metallo-beta-lactamase type 2 (Klebsiella pneumoniae) (UniProt C7C422); test: qHTS to identify inhibitors of the New Delhi Metallo-beta-lactamase (NDM): assay validation screen against the NCATS LOPAC Collection (AID 1794843);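 further: nitrocefin turnover by NDM-1 measured as 485 nm absorbance at plateau; series mostly up to about 38 µM; on the % scale 0 is the no-effect control and ±100 the full control effect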
Procedure, shortened: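 NDM-1 at 2 nM final in 50 mM HEPES pH 7.0, 1 uM ZnSO4, 0.01% Tween20, preincubated with LOPAC compounds pinned in DMSO; 50 uM nitrocefin (stock) added. Hydrolysis read as absorbance at 485 nm in the plateau phase.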

[2] = biological target: Glutathione peroxidase 1 (Homo sapiens) (UniProt P07203); test: Primary qHTS Assay for Inhibitors of Recombinant Selenoprotein Glutathione Peroxidase 1 (GPX1) (AID 1845191); further: nearly all actives have a fitted effect of over 65% in size
Procedure, shortened: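 NADPH consumption tracked by fluorescence at 340/450 nm between t=0 and t=15 min, room temperature. Final mix: 10 nM GPX1, 100 nM glutathione reductase, 1 mM GSH, 0.5 mM NADPH, 0.5 mM cumene hydroperoxide, 0.01% BSA; 30 min compound–enzyme preincubation.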

[3] = biological target: Phospholipid hydroperoxide glutathione peroxidase GPX4 (Homo sapiens) (UniProt P36969); test: Primary qHTS Assay for Inhibitors of Recombinant Selenoprotein Glutathione Peroxidase 4 (GPX4) (AID 1845192); further: nearly all actives have a fitted effect of over 65% in size
Procedure, shortened: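 NADPH consumption followed by fluorescence at 340/450 nm, t=0 and after 15 min at room temperature. Reaction started with cumene hydroperoxide (0.5 mM final) after 30 min compound–GPX4 preincubation; final 200 nM GPX4, 100 nM GR, 1 mM GSH, 0.5 mM NADPH.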

[4] = NCATS anti-infectives library activity on HEK293 viability as a counter-qHTS vs the C. elegans viability qHTS (AID 1745854);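 further: HEK293 cells exposed to compounds for 24 hr before the viability read; on the % scale 0 is the no-effect control and ±100 the full control effect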
Procedure, shortened: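 Counter-screen for cytotoxicity: HEK293, 24 hr, 37C, compounds up to 41.7 uM final (a dilution series, 1:5). Readout CellTiter-Glo luminescence, 10 min RT. Digitonin control, 83.3 uM final.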

[5] = NCATS anti-infectives library activity on the primary C. elegans qHTS viability assay (AID 1745855; calls by dose curve)
Procedure, shortened: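 GFP read-out by 488 nm laser cytometry at day 0, 3 and 7, gated on object perimeter, area and peak intensity, scored viability of PE254-GFP-FLuc worms exposed to compound in S medium with bacterial capsules at 21 °C.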

[6] = biological target: Nicotinamide N-methyltransferase (Homo sapiens) (UniProt P40261); test: Confirmatory Screen for Target Class Profiling of Small Molecule Inhibitors of Methyltransferases (AID 1745852); conditions: MTase-Glo luminescence, SAH detection, recombinant enzyme; measured here: NNMT max response; stronger effect = lower value
[7] = biological target: Phenylethanolamine N-methyltransferase (Homo sapiens) (UniProt P11086); test: as above; conditions: MTase-Glo luminescence, SAH detection, recombinant enzyme; measured here: PNMT max response; stronger effect = lower value
[8] = Viability counterscreen for antagonist of constitutive androstane receptor (CAR) against the NCATS DSHEA and TCM libraries (AID 1794837);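 further: compound exposure lasted 24 h before viability reading; 0% is about no effect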
Procedure, shortened: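 Cells: HepG2 line carrying CYP2B6 reporter and hCAR, seeded and attached 5 h. Then pin-transferred test substances plus agonist CITCO at 48 uM final; 24 h incubation; fluorogenic viability reagent, 1 h.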

[9] = Viability counterscreen for agonist of constitutive androstane receptor (CAR) against the NCATS DSHEA and TCM libraries (AID 1794838);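 further: HepG2 cells with CYP2B6 reporter and hCAR plus 0.75 µM PK11195 antagonist; 0% is about no effect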
Procedure, shortened: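 Cell health was measured as CellTiter-Fluor signal in HepG2-CYP2B6-hCAR cells treated for 24 h with substances alongside the hCAR antagonist PK11195 (0.75 uM final).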

[10] = biological target: Nuclear receptor subfamily 1 group I member 3 (Homo sapiens) (UniProt Q14994); test: Primary qHTS for agonist of constitutive androstane receptor (CAR) against the NCATS DSHEA and TCM libraries (AID 1794839);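 further: HepG2 cells expressing human CAR with a CYP2B6 reporter plus PK11195 antagonist; luciferase reporter luminescence read with ONE-Glo; 0% is about no effect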
Procedure, shortened: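 qHTS, agonist mode: HepG2-CYP2B6-hCAR, 2,500 cells/well, 5 h attach; cpds + PK11195 0.75 µM final; 24 h, 37 °C, 5% CO2. Readouts: CellTiter-Fluor (405/540 nm), then ONE-Glo luminescence.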

[11] = HepG2 viability counterscreen (readout 2: ATP content) against the NCATS DSHEA and TCM libraries (AID 1794840); further: 0% is about no effect
Procedure, shortened: (§1)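 Same wells read twice: first fluorescence from cleaved GF-AFC substrate (25 uM final, 30 min, 37C) for live-cell protease, then CellTiter-Glo luminescence after 30 min at room temperature for ATP. HepG2 cells were exposed ~24 h to substances.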

[12] = HepG2 viability counterscreen (readout 1: protease activity) against the NCATS DSHEA and TCM libraries (AID 1794841);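 further: cells exposed to compounds for about 24 h before the protease read; 0% is about no effect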
Procedure, shortened: as §1

[13] = biological target: Cytochrome P450 2D6 (Homo sapiens) (UniProt P10635); test: qHTS for inhibitors of CYP2D6 against the NCATS DSHEA and TCM libraries (AID 1919972); further: on the % scale 0 is the no-effect control and ±100 the full control effect
Procedure, shortened: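 CYP2D6 enzyme with pro-luciferin substrate in manufacturer buffer (typically 100 mM KPO4), preincubated 15 min RT with substances (most at 19.5 nM upward); NADPH regeneration system (1x) started 30–45 min RT reaction; P450-Glo luminescence read after 30 min; quinidine as intraplate control.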

[14] = biological target: Cytochrome P450 2C9 (Homo sapiens) (UniProt P11712); test: qHTS for inhibitors of CYP2C9 against the NCATS DSHEA and TCM libraries (AID 1919973);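 further: luminogenic pro-luciferin CYP2C9 substrate turned into luciferin with NADPH regeneration; series mostly up to about 34 µM; on the % scale 0 is the no-effect control and ±100 the full control effect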
Procedure, shortened: (§2)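 Concentration-response screening with isoform-matched pro-luciferin substrates. The CYP reaction was initiated by NADPH regenerating solution and ran 30-45 min in darkness at room temperature.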

[15] = biological target: Cytochrome P450 2C19 (Homo sapiens) (UniProt P33261); test: qHTS for inhibitors of CYP2C19 against the NCATS DSHEA and TCM libraries (AID 1919974);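 further: luminescence from luciferin released by CYP2C19 oxidation of a pro-luciferin substrate; potency means the concentration at half of the fitted maximal effect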
Procedure, shortened: as §2

Glutathione peroxidase 1 (Homo sapiens), sequence (P07203 whole entry, looked up): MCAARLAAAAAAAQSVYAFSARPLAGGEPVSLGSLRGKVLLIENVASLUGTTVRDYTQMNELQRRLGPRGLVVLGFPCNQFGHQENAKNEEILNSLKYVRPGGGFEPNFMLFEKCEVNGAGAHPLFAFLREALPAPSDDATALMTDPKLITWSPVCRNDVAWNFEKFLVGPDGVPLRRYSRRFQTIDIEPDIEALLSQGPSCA
Phospholipid hydroperoxide glutathione peroxidase GPX4 (Homo sapiens), sequence (P36969 whole entry, looked up): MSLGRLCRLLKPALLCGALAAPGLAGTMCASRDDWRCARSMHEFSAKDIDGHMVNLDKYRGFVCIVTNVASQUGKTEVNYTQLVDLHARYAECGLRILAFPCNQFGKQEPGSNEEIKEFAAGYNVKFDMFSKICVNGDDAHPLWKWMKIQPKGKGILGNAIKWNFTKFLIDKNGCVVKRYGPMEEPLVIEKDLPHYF
Metallo-beta-lactamase type 2 (Klebsiella pneumoniae), sequence (C7C422 whole entry, looked up): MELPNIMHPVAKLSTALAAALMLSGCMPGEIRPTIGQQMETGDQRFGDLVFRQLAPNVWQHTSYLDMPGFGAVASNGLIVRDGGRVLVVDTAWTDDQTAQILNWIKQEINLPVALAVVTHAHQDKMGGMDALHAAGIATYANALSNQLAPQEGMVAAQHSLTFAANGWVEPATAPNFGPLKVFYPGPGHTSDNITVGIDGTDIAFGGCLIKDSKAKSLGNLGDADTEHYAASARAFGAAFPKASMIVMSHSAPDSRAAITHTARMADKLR
Cytochrome P450 2C19 (Homo sapiens), sequence (P33261 whole entry, looked up): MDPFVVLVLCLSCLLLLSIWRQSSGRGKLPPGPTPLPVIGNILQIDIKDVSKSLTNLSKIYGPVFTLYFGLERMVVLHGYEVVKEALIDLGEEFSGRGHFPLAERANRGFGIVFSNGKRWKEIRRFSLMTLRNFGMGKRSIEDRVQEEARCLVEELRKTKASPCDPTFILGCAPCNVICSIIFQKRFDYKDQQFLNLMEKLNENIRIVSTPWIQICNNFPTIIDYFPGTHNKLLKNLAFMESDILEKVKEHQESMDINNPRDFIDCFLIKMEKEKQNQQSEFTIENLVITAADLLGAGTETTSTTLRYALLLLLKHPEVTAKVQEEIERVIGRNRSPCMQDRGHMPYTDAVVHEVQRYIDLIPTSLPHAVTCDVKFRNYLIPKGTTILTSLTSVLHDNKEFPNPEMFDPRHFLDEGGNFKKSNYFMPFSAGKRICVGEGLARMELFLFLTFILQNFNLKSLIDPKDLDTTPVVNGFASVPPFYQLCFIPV
Nuclear receptor subfamily 1 group I member 3 (Homo sapiens), sequence (Q14994 whole entry, looked up): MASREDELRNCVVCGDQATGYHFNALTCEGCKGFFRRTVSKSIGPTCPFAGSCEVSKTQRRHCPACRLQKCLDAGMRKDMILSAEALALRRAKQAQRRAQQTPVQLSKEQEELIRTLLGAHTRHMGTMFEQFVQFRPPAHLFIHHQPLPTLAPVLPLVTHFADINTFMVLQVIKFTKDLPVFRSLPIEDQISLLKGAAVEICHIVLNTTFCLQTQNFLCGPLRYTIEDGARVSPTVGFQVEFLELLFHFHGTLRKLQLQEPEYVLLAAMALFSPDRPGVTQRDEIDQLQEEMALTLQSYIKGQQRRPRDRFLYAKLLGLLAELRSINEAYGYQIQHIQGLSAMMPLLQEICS
Cytochrome P450 2D6 (Homo sapiens), sequence (P10635 whole entry, looked up): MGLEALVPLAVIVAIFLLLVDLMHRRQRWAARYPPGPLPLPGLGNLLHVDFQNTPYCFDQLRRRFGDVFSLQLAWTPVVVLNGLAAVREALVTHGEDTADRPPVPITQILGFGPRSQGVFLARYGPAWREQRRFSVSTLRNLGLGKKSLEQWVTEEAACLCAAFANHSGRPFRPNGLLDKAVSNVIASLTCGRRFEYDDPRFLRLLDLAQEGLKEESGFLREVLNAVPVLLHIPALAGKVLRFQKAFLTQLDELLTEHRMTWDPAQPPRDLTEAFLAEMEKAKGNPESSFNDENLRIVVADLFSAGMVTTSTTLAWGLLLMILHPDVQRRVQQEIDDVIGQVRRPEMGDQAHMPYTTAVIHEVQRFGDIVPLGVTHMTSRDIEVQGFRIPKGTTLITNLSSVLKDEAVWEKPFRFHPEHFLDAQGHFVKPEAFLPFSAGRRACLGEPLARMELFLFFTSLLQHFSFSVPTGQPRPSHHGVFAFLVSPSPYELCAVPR
Nicotinamide N-methyltransferase (Homo sapiens), sequence (P40261 whole entry, looked up): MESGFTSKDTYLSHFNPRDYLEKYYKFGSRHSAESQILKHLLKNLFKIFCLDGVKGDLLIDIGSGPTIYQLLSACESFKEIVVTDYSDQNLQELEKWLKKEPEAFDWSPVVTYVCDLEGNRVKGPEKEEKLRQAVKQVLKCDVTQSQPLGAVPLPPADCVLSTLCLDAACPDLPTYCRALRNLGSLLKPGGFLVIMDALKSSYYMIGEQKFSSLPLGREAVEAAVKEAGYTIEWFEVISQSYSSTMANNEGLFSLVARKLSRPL
Cytochrome P450 2C9 (Homo sapiens), sequence (P11712 whole entry, looked up, canonical isoform): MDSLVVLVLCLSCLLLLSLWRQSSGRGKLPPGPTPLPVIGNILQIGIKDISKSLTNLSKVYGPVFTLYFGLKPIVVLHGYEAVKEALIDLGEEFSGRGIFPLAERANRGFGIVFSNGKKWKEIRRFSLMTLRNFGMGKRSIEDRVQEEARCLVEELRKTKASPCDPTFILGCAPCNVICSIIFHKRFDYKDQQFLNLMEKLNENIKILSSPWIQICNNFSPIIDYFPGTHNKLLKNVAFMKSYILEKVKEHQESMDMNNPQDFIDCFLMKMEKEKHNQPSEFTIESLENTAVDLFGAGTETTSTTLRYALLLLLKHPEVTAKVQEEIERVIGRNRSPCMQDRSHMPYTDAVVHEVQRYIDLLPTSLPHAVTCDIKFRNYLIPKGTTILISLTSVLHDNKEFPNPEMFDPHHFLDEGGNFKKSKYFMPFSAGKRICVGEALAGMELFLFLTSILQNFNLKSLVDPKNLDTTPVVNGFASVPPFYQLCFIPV
Phenylethanolamine N-methyltransferase (Homo sapiens), sequence (P11086 whole entry, looked up): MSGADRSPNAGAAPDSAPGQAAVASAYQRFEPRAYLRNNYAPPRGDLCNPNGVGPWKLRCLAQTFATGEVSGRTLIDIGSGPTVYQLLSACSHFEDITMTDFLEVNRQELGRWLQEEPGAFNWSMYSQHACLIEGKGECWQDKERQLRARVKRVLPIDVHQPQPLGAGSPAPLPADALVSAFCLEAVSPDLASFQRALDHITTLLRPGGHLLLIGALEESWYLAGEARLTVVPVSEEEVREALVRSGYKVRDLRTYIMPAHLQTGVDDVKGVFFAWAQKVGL

CNCCC(Oc1ccccc1C)c1ccccc1 (configuration not stated)
inactive: outcome [1] | Potency [2] | Potency [3]

CCN(CC)C(=O)/C(C#N)=C/c1cc(O)c(O)c([N+](=O)[O-])c1
inactive: Potency [4] | Potency [2] | Potency [3]

CC1(C)O[C@@H]2[C@@H](CO[C@@]3(COS(N)(=O)=O)OC(C)(C)O[C@@H]23)O1
inactive: Potency [4] | Potency [5] | Potency [3]

Oc1ccc(O)cc1
inactive: outcome [1] | Potency [2] | Potency [3]

CC(C)C[C@H]1C(=O)N2CCC[C@H]2[C@]2(O)O[C@](NC(=O)[C@@H]3C=C4c5cccc6[nH]c(Br)c(c56)C[C@H]4N(C)C3)(C(C)C)C(=O)N12
inactive: outcome [1] | Potency [3]
-2.85%: activity [6]
4.08%: activity [7]

C/C=C/c1ccc(OC)cc1
active: Potency [15] 15.8 µM
inactive: outcome [8] | outcome [9] | outcome [10] | outcome [11] | outcome [12] | Potency [2] | Potency [3] | outcome [13] | outcome [14]

CCCCC1=NC2(CCCC2)C(=O)N1Cc1ccc(-c2ccccc2-c2nn[nH]n2)cc1
inactive: Potency [4] | Potency [2] | Potency [3]

CCCC1O[C@@H]2C[C@H]3[C@@H]4CCC5=CC(=O)C=C[C@]5(C)[C@H]4[C@@H](O)C[C@]3(C)[C@]2(C(=O)CO)O1 (some centres not stated)
inactive: outcome [1] | Potency [2] | Potency [3]

NCCCC[C@H](N[C@@H](CCc1ccccc1)C(=O)O)C(=O)N1CCC[C@H]1C(=O)O
inactive: activity change, negative = cytotoxicity [4] -8.63% [at 8.35 µM] | Potency [2] | Potency [3]

NCCC(O)(P(=O)(O)O)P(=O)(O)O
inactive: Potency [4] | Potency [2] | Potency [3]

CCCCCCCCCCCCCCCCOP(=O)([O-])OCC[N+](C)(C)C
inactive: activity change, negative = cytotoxicity [4] -18.3% [at 8.35 µM] | outcome [5] inactive [at 8.33 µM] | Potency [2] | Potency [3]
